A number with no mark means an inactive call. Records with an inconclusive call do not appear. Where a call stands in place of a potency, no number is given. Calls of active or inactive are those of the source. Unless noted, calls follow the shape of the dose curve; as a rule, active = well fitted curve in the direction sought with a large enough effect in the repeat runs; inconclusive = weak or mixed curves; inactive = no such curve, though single readings can be large; an effect the other way counts as inactive or inconclusive.
Legend:
[1] = qHTS assay to identify small molecule agonists of the estrogen receptor alpha (ER-alpha) signaling pathway in the presence of an antagonist - cell viability counter screen (AID 1259386);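 also: series mostly up to about 92 µM; cells exposed to compounds for 22 h at 37 °C before the viability read; nearly all actives have a fitted effect of over 30% in size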
Summary of the method: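 Cell viability in VM7Luc4E2 cells (endogenous full-length ER-alpha) measured by CellTiter-Fluor fluorescence in the same wells as the luciferase screen. Cells pre-cultured 5 days in charcoal-stripped serum, then treated 22 h with compounds at 15 concentrations plus 10.0nM ICI-182,780.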

[2] = target: Progesterone receptor (Homo sapiens) (UniProt P06401); assay: qHTS assay to identify small molecule agonists of the progesterone receptor (PR) signaling pathway (AID 1346784; calls by dose curve; also: nearly all actives have a fitted effect of over 30% in size; also: potency is read from the fitted curve at half-maximal effect)
Summary of the method: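 Reporter assay, GripTite PR-UAS-bla HEK 293T cells: 16 hr exposure to DMSO-dissolved compounds at 37C, 5% CO2, in steroid-depleted (2% charcoal-stripped FBS) medium; beta-lactamase measured by FRET fluorescence.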

[3] = target: Progesterone receptor (Homo sapiens) (UniProt P06401); assay: qHTS assay to identify small molecule antagonists of the progesterone receptor (PR) signaling pathway (AID 1346795; active = well fitted inhibition curve with a large enough effect in the signal ratio in the repeat runs, not every such curve was filed as active; the % refers to the signal ratio; also: potency is read from the fitted curve at half-maximal effect)
Summary of the method: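 Stimulus R5020 at 1 nM final; cells HEK293T PR-UAS-bla; medium with 2% charcoal-stripped FBS; compound exposure 16 hr at 37C, 5% CO2; detection by FRET beta-lactamase substrate, 2 hr, room temperature.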

[4] = qHTS assay to identify small molecule antagonists of the progesterone receptor (PR) signaling pathway - cell viability counter screen (AID 1346798); also: series mostly up to about 92 µM; nearly all actives have a fitted effect of over 50% in size
Summary of the method: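 In the same plates used for the beta-lactamase readout, cell viability of compound- and R5020-treated PR-UAS-bla HEK293T cells (16 hr, 37C) was assessed by CellTiter-Glo luminescence.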

[5] = qHTS assay to identify small molecule agonists of the progesterone receptor (PR) signaling pathway - cell viability counter screen (AID 1346799; calls by dose curve; also: nearly all actives have a fitted effect of over 45% in size)
Summary of the method: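 Multiplexed viability read: CellTiter-Glo luminescence, 30 min RT, following LiveBLAzer FRET measurement on PR-UAS-bla HEK293T cells exposed to compounds 16 hr.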

[6] = qHTS assay to identify small molecule antagonists of the TGF-beta/Smad signaling pathway - cell viability counter screen (AID 1346824); also: nearly all actives have a fitted effect of over 50% in size
Summary of the method: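 SBE-bla HEK 293T cells were plated overnight at 37 C, then given compounds in DMSO plus TGF-beta1 (added as 0.25 ng/mL solution) for 5 hr. After the bla read, CellTiter-Glo was added to the same wells and luminescence read after 30 min at room temperature.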

[7] = qHTS assay to identify small molecule agonists of the TGF-beta/Smad signaling pathway - cell viability counter screen (AID 1346829); also: top concentration of the series differs between compounds; nearly all actives have a fitted effect of over 45% in size
Summary of the method: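 CellTiter-Glo luminescence readout; SBE-bla HEK 293T cells, overnight plating, compound 5 hr at 37 C/5% CO2, then bla substrate 2 hr RT, then CellTiter-Glo 30 min RT.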

[8] = qHTS assay to identify small molecule agonists of the TGF-beta/Smad signaling pathway (AID 1346859; active = well fitted activation curve with a large enough effect in the signal ratio in the repeat runs, not every such curve was filed as active; the % refers to the signal ratio; also: series mostly up to about 77 µM)
Summary of the method: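 Screening used HEK 293T SBE-bla cells at 4,000/well. Test agents: 5 hr, 37 C. Detection: FRET substrate, 2 hr RT, then excitation 405 nm with emissions at 460 and 530 nm.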

[9] = target: Thyrotropin-releasing hormone receptor (Homo sapiens) (UniProt P34981); assay: qHTS assay to identify small molecule antagonists of the thyrotropin-releasing hormone receptor (TRHR) signaling pathway (AID 1346877; active = well fitted inhibition curve with a large enough effect in the repeat runs, not every such curve was filed as active; also: series mostly up to about 51 µM)
Summary of the method: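 TRHR-expressing HEK293 cells loaded with calcium dye for 2 h at 37 C; compounds pre-incubated 5 min at room temperature before TRH challenge at 1 nM final. Intracellular calcium fluorescence read kinetically for 3 min; 15 concentrations in triplicate.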

[10] = target: Thyrotropin-releasing hormone receptor (Homo sapiens) (UniProt P34981); assay: qHTS assay to identify small molecule agonists of the thyrotropin-releasing hormone receptor (TRHR) signaling pathway (AID 1346891; calls by dose curve; also: series mostly up to about 58 µM)
Summary of the method: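 Readout was intracellular calcium fluorescence in TRHR-Hek293 cells. Cells were incubated 18 h, dye-loaded 2 h at 37 °C, and treated with compound in agonist mode.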

Sequence of Progesterone receptor (Homo sapiens) (P06401 whole entry, looked up): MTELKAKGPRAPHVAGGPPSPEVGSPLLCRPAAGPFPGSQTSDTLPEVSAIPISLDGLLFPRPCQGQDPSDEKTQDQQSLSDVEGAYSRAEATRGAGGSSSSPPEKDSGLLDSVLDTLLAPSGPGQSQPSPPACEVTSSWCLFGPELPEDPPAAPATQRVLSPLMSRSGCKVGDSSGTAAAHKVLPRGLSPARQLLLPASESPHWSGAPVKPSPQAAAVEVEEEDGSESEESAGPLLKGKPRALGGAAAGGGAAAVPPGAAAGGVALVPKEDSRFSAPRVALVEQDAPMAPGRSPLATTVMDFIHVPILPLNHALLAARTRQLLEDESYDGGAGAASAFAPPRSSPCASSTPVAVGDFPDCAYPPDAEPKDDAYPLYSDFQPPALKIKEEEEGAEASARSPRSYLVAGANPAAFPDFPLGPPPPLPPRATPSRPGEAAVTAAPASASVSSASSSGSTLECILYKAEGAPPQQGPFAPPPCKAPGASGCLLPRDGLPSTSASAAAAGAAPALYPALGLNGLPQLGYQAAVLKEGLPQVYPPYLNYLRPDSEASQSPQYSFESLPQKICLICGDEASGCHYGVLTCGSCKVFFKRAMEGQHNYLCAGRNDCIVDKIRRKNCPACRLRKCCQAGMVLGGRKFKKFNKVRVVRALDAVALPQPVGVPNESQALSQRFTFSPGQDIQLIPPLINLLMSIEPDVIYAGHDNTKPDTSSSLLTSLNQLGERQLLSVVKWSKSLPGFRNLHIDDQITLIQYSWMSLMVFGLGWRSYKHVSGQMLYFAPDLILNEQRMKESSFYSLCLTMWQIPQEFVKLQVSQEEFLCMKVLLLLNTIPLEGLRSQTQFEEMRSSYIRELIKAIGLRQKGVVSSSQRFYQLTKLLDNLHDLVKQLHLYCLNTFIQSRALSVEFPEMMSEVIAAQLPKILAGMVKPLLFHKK
Sequence of Thyrotropin-releasing hormone receptor (Homo sapiens) (P34981 whole entry, looked up): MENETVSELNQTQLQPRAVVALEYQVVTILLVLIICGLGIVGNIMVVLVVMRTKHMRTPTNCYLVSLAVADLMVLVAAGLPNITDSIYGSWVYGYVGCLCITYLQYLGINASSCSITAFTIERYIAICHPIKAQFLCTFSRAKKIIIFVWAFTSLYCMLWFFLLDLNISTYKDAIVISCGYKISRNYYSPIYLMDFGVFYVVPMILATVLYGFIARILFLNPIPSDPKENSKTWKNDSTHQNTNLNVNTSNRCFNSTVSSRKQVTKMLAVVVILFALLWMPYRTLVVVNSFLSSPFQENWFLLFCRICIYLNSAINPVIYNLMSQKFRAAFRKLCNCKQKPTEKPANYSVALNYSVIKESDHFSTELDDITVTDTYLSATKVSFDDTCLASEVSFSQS

SMILES	Potency [1]	Potency [2]	Potency [3]	Potency [4]	Potency [5]	Potency [6]	outcome [7]	outcome [8]	outcome [9]	outcome [10]	activity change, negative = cytotoxicity [1]	activation [2]	activity change, negative = inhibition [3]	activity change, negative = cytotoxicity [4]	activity change, negative = cytotoxicity [5]	viability change, negative = cytotoxic [6]	activity change, negative = cytotoxicity [7]	activity, negative = inhibition [9]	activation [10]
O=[N+]([O-])c1cccc2cccnc12	inactive	inactive	inactive	inactive	inactive	inactive	inactive	inactive	inactive	inactive									
CCOC(=O)CP(=O)(OCC)OCC	inactive	inactive	inactive	inactive	inactive	inactive	inactive		inactive	inactive									
O=CNC(N1CCN(C(NC=O)C(Cl)(Cl)Cl)CC1)C(Cl)(Cl)Cl (centres undefined)	inactive	inactive	inactive	inactive	inactive	inactive	inactive		inactive	inactive									
CN1CCN(C(=O)O[C@H]2c3nccnc3C(=O)N2c2ccc(Cl)cn2)CC1	inactive	inactive	inactive	inactive	inactive	inactive	inactive	inactive	inactive	inactive									
CN1CCC(N(Cc2ccccc2)c2ccccc2)CC1	inactive	inactive	inactive	inactive	inactive	inactive	inactive	inactive	inactive	inactive									
CNC(=O)Oc1c(C(C)(C)C)cc(C)cc1C(C)(C)C	inactive	inactive	inactive	inactive	inactive	inactive	inactive	inactive	inactive	inactive									
COCC(=O)N(c1c(C)cccc1C)N1CCOC1=O	inactive	inactive	inactive	inactive	inactive	inactive	inactive	inactive	inactive	inactive									
O=C(O)C(Br)CBr (centres undefined)	inactive	5.54 µM (active)	inactive	inactive	inactive	inactive	inactive	inactive	inactive	inactive									
CCS(=O)(=O)C(C)(C)S(=O)(=O)CC	inactive	inactive	inactive	inactive	inactive	inactive	inactive		inactive	inactive									
CNC(=O)O/N=C(\C)SC	inactive	inactive	inactive	inactive	inactive	inactive	inactive	inactive	inactive	inactive									
CN(C)CCc1ccc(O)cc1	inactive	inactive	inactive	inactive	inactive	inactive	inactive	inactive	inactive	inactive									
Cc1cccc(C#N)c1	inactive	inactive	inactive	inactive	inactive	inactive	inactive	inactive	inactive	inactive									
C[N+](=O)[O-]	inactive	inactive	inactive	inactive	inactive	inactive	inactive	inactive	inactive	inactive									
CCOP(=S)(OCC)SCSc1ccc(Cl)cc1	inactive	inactive	4.86 µM (active)	inactive	inactive	inactive	inactive	inactive	inactive	inactive									
O=C1c2ccccc2C(=O)c2ccccc21											2.11% [at 19 µM]	-0.0487% [at 19 µM]	12.9% [at 18.9 µM]	9.36% [at 18.9 µM]	2.43% [at 19 µM]	-2.72% [at 15.8 µM]	-4.2% [at 15.8 µM]	-1.2% [at 10.5 µM]	-0.0612% [at 11.8 µM]
CCC#N	inactive	inactive	inactive	inactive	inactive	inactive	inactive	inactive	inactive	inactive									
O=NN1CCN(N=O)CC1	inactive	inactive	inactive	inactive	inactive	inactive	inactive	inactive	inactive	inactive									
Cc1ncsc1CCCl	inactive	inactive	inactive	inactive	inactive	inactive	inactive	inactive	inactive	inactive									
O=C1OC(=O)C2C1C1(Cl)C(Cl)=C(Cl)C2(Cl)C1(Cl)Cl (centres undefined)	inactive	inactive	inactive	inactive	inactive	inactive	inactive		inactive	inactive									
COc1ccc(C(=O)N2CCCC2=O)cc1	inactive	inactive	inactive	inactive	inactive	inactive	inactive	inactive	inactive	inactive									
O=C(CCN1CC1)OCC(CO)(COC(=O)CCN1CC1)COC(=O)CCN1CC1	inactive	inactive	inactive	inactive	inactive	inactive	inactive	inactive	inactive	inactive									
CCCCOC(=O)c1ccccc1N	inactive	inactive	inactive	inactive	inactive	inactive	inactive	inactive	inactive	inactive									
Cc1cnc[nH]1	inactive	inactive	inactive	inactive	inactive	inactive	inactive	inactive	inactive	inactive									
COc1cc(OC)nc(Sc2cccc(Cl)c2C(=O)O)n1	inactive	inactive	inactive	inactive	inactive	inactive	inactive	inactive	inactive	inactive									
CCN(Cc1ccc(Cl)nc1)/C(=C/[N+](=O)[O-])NC	inactive	inactive		inactive	inactive	inactive	inactive	inactive	inactive	inactive									
